The structures appear in SMILES notation. “And” between values parts separate entries of the source, which are not always exact repeats. Equal entries are not always repeated. A number with no mark means an inactive call. Inconclusive results are not listed. The source made the active and inactive calls. Unless noted, the call rests on the fitted dose curve; in most records, active means well fitted inhibition curve with a large enough effect; inconclusive means small, poorly fitted or top-dose-only effect; inactive means flat fitted curve, though single readings scatter.

Assay [1] can be described thus: Drug repurposing screens with cells derived from glioblastoma tumor samples (AID 1345199). Further: nearly all actives have a fitted effect of over 40% in size. Further: potency means the concentration at half of the fitted maximal effect. On activity, negative = cell killing: on the % scale 0 is the no-effect control and ±100 the full control effect. The conditions noted are these: GBM patient neurospheres viability, ATP luminescence, 48 h. A digest of the protocol:
(§1)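 Four patient lines of CD133+ GBM neurospheres were screened at several concentrations; hits were retested in those lines plus three slower-growing GBM lines, using 48-hour treatment and ATP-based viability.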

The next assay relates to astro (control astrocytes). The description is as above. The settings on record: viability, ATP luminescence, 48 h; series mostly up to 45.9 µM. In short, it runs like this:
as §1

Assay [2] deals with Nuclear receptor subfamily 1 group I member 2 (Rattus norvegicus) (UniProt Q9R1A7). Kind of assay: qHTS assay for small molecule activators of the rat pregnane X receptor (rPXR) signaling pathway (AID 651751; call rule not given here; further: 0% is about no effect). The conditions noted are these: rPXR reporter cells, luciferase (One-Glo), 24 h. (In qHTS, concentration-response curves come from the screen itself.)
Nuclear receptor subfamily 1 group I member 2 (Rattus norvegicus), sequence (Q9R1A7 whole entry, looked up): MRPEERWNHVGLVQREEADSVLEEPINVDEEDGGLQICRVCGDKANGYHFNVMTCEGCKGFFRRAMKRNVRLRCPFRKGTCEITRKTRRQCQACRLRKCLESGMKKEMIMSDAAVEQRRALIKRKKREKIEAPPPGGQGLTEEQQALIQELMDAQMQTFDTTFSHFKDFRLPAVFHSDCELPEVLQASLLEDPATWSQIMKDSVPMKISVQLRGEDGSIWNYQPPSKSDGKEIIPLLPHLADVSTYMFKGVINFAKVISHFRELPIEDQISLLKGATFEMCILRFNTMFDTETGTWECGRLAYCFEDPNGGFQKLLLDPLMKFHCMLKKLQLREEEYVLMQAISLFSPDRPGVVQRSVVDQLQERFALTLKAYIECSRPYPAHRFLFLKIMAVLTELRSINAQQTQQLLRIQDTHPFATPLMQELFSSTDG
Assay [3] is described as follows: qHTS assay for small molecule activators of the human pregnane X receptor (PXR) signaling pathway (AID 720659; call rule not given here; further: 0% is about no effect). The conditions noted are these: DPX-2 HepG2 CYP3A4-luciferase, 24 h; series mostly up to 92.3 µM.
Where [4] appears, read: at 46.1 µM (top of the series), tumour line C.
Where [5] appears, read: at 45.9 µM (top of the series), tumour line B.
The mark [6] stands for this setting: at 45.9 µM (top of the series), tumour line D.
Where [7] appears, read: at 46 µM (top of the series), tumour line A.
[8] abbreviates: at 20 µM (top of the series), tumour line C.
Setting [9] is: at 21.2 µM (top of the series), tumour line B.
Where [10] appears, read: at 21.2 µM (top of the series), tumour line D.

`O=C1CSC2(CCN(CCCN3c4ccccc4Sc4ccc(Cl)cc43)CC2)N1`: the activity, negative = cell killing in assay [1] (setting [4]) is -24.2%. Also, the Potency in assay [1] (tumour line A) was 3.16 µM (active); in assay [1] (tumour line D) it was 20 µM (active); with astro, 25.1 µM (active).

For the molecule `IC(I)I`, the activity, negative = cell killing in assay [1] (setting [5]) was -9.98%; in assay [1] (setting [6]), -13.1%; in assay [1] (setting [7]) it was -9.65%; in assay [1] (setting [4]), 2.5%. The Potency result in the assay on astro was “inactive”. Also, in assay [2], the max response is 0.127% and 1.54%. Moreover, the call in assay [3] was inactive.

Turning to `CCCCC(=O)O[C@]1(C(=O)CO)[C@H](C)C[C@H]2[C@@H]3CCC4=CC(=O)C=C[C@]4(C)[C@@]3(F)[C@@H](O)C[C@@]21C`, the activity, negative = cell killing in assay [1] (setting [5]) was -7.12%; in assay [1] (setting [6]), -22.7%; in assay [1] (setting [4]), -23.5%. Also, the Potency result with astro was “inactive”.

For `C#CCOc1ccc2c(C)cc(=O)oc2c1`, the activity, negative = cell killing in assay [1] (setting [5]) is -16.6%; in assay [1] (setting [6]), -17.5%; in assay [1] (setting [4]), -16.5%. Moreover, the Potency result in the assay with astro was “inactive”.

Consider `CC1=C(/C=C/C(C)=C/C=C/C(C)=C/C=C/C=C(C)/C=C/C=C(C)/C=C/C2=C(C)C(=O)CCC2(C)C)C(C)(C)CCC1=O`, for which the activity, negative = cell killing is -0.298% in assay [1] (setting [5]), 9.62% in assay [1] (setting [6]) and -24.8% in assay [1] (setting [4]). Also, the Potency entry in the assay on astro is “inactive”.

With `CNc1cc(OC)c(C(=O)N[C@H]2CCN(Cc3ccccc3)[C@H]2C)cc1Cl`, the activity, negative = cell killing in assay [1] (setting [5]) is -17.5%. Also, the Potency was 7.08 µM (active) in assay [1] (tumour line A) and 20 µM (active) in assay [1] (tumour line D). Further, in the assay on astro, the Potency entry was “inactive”.

Turning to `Nc1nc(N)c2nc(CNc3ccc(C(=O)N[C@@H](CCC(=O)O)C(=O)O)cc3)cnc2n1`, the activity, negative = cell killing is -5.27% in assay [1] (setting [5]), 12.1% in assay [1] (setting [6]) and -19.6% in assay [1] (setting [7]). Also, the Potency entry in the assay on astro is “inactive”.

Turning to `COC(=O)C1=C(C#N)NC(C)=C(C(=O)OC(C)C)C1c1cccc([N+](=O)[O-])c1` (stereo not given), the activity, negative = cell killing in assay [1] (setting [5]) was -5.18%; in assay [1] (setting [6]) it was -25.1%. The Potency in assay [1] (tumour line A) is 14.1 µM (active). Moreover, the Potency result in the assay with astro is “inactive”.

Regarding `CC1=CCC(C(C)(C)O)CC1` (stereo not given), the activity, negative = cell killing is -2.21% in assay [1] (setting [5]), -4.36% in assay [1] (setting [6]), -13.1% in assay [1] (setting [7]) and -3.81% in assay [1] (setting [4]). Besides, the Potency result in the assay with astro is “inactive”. Further, in assay [2], the max response is -0.27%. Also, the call in assay [3] was inactive.

In the case of `CCOC(=O)C1=C(C)NC(C)=C(C(=O)OCC)C1c1ccccc1C=CC(=O)OC(C)(C)C`, the activity, negative = cell killing in assay [1] (setting [4]) was 2.25%. Moreover, the Potency in assay [1] (tumour line A) is 2.24 µM (active); in assay [1] (tumour line D), 12.6 µM (active); in the assay on astro, 20 µM (active).

For `CCCCC(C)(O)C/C=C/[C@H]1[C@H](O)CC(=O)[C@@H]1CCCCCCC(=O)OC` (stereo not given in full), the activity, negative = cell killing in assay [1] (setting [5]) is -29.2%; in assay [1] (setting [6]), -0.625%; in assay [1] (setting [4]) it was 7.24%. Also, the Potency result in the assay on astro is “inactive”.

For `CC[N+](CC)(CC)CCC(O)(c1ccccc1)C1CCCCC1` (stereo not given), the activity, negative = cell killing in assay [1] (setting [8]) is 3.9%; in assay [1] (setting [9]) it was -4.74%; in assay [1] (setting [10]), 0.449%. Besides, the Potency entry with astro is “inactive”.

Take `Nc1ccn([C@H]2CS[C@@H](CO)O2)c(=O)n1`: the activity, negative = cell killing is -4.08% in assay [1] (setting [5]), 8.01% in assay [1] (setting [6]), -14.1% in assay [1] (setting [7]) and 0.221% in assay [1] (setting [4]). Moreover, the Potency entry in the assay on astro was “inactive”. Further, the molecule was called inactive in assay [3].

For the molecule `CO[C@@H]1[C@@H](O[C@@H]2O[C@H](C)[C@@H](O[C@H]3C[C@@](C)(O)[C@@H](O)[C@H](C)O3)[C@H](N(C)C)[C@H]2O)[C@@H](CC=O)C[C@@H](C)[C@@H](O[C@@H]2CC[C@H](N(C)C)[C@@H](C)O2)/C=C/C=C/C[C@@H](C)OC(=O)C[C@H]1O`, the activity, negative = cell killing in assay [1] (setting [8]) is -1.82%; in assay [1] (setting [9]), 2.63%; in assay [1] (setting [10]) it was 8.89%. In the assay with astro, the Potency result is “inactive”.

On to `COc1ccc(CCNC[C@H](O)c2ccc(O)cc2)cc1OC`, for which the figures for the activity, negative = cell killing in assay [1] (setting [5]), in assay [1] (setting [6]) and in assay [1] (setting [4]) were -3.8%, -0.958% and -0.44%, respectively. The Potency entry in the assay with astro was “inactive”.

For `CCC(=O)NCCC1CCc2ccc3c(c21)CCO3` (stereo not given), the activity, negative = cell killing in assay [1] (setting [5]) is -16.2%; in assay [1] (setting [4]), -14.5%. Also, the Potency in assay [1] (tumour line A) was 11.2 µM (active). For the same molecule, the Potency entry with astro was “inactive”.

Take `CO[C@H]1C=CO[C@@]2(C)Oc3c(C)c(O)c4c(O)c(c5c(c4c3C2=O)=NC2(CCN(CC(C)C)CC2)N=5)NC(=O)/C(C)=C\C=C/[C@H](C)[C@H](O)[C@@H](C)[C@@H](O)[C@@H](C)[C@H](OC(C)=O)[C@@H]1C`: the activity, negative = cell killing was -14.2% in assay [1] (setting [5]) and 33.4% in assay [1] (setting [4]). For the same molecule, in assay [1] (tumour line A), the Potency is 10 µM (active). Besides, the Potency result with astro was “inactive”.

With `CC(NNC(=O)c1ccccc1)c1ccccc1` (stereo not given), the activity, negative = cell killing was -15.6% in assay [1] (setting [5]), -19.2% in assay [1] (setting [6]) and -40.2% in assay [1] (setting [4]). Further, the Potency result with astro was “inactive”.

For the molecule `CC1(C)O[C@@H]2C[C@H]3[C@@H]4CCC5=CC(=O)C=C[C@]5(C)[C@H]4[C@@H](O)C[C@]3(C)[C@]2(C(=O)CO)O1`, the activity, negative = cell killing was -5.55% in assay [1] (setting [5]), -10.6% in assay [1] (setting [7]) and -10.7% in assay [1] (setting [4]). Moreover, the Potency result in the assay with astro is “inactive”.

As for `O=C(O)C1CCCN1` (stereo not given), the activity, negative = cell killing in assay [1] (setting [5]) is -8.24%; in assay [1] (setting [6]), -1.47%; in assay [1] (setting [4]) it was -1.4%. Further, the Potency result with astro is “inactive”.

With `O=C(O)CCC(=O)C(=O)O`, the activity, negative = cell killing in assay [1] (setting [5]) is -7.95%; in assay [1] (setting [6]) it was 2.23%; in assay [1] (setting [7]), -23.8%; in assay [1] (setting [4]) it was 3.09%. Further, the Potency entry with astro is “inactive”. For the same molecule, in assay [2], the max response was 0.868%. Further, in assay [3], the molecule was called inactive.
